The campaign covered roughly 310,000 compounds. About 14,000 (4.5%) showed an effect of 50% or more. The effect is printed as a negative number. Many of the other results were omitted from the sample, so strong results are more common in it than they were.
molecular target: human ether-à-go-go-related gene (hERG) potassium channel (human, UniProt Q12809); assay: primary screen, population patch clamp on CHO cells stably expressing hERG; higher = less effect of the substance
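Also: peak tail current of the secondary pulse compared with the same well before compound.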

Sequence of human ether-à-go-go-related gene (hERG) potassium channel (Q12809 whole entry, looked up): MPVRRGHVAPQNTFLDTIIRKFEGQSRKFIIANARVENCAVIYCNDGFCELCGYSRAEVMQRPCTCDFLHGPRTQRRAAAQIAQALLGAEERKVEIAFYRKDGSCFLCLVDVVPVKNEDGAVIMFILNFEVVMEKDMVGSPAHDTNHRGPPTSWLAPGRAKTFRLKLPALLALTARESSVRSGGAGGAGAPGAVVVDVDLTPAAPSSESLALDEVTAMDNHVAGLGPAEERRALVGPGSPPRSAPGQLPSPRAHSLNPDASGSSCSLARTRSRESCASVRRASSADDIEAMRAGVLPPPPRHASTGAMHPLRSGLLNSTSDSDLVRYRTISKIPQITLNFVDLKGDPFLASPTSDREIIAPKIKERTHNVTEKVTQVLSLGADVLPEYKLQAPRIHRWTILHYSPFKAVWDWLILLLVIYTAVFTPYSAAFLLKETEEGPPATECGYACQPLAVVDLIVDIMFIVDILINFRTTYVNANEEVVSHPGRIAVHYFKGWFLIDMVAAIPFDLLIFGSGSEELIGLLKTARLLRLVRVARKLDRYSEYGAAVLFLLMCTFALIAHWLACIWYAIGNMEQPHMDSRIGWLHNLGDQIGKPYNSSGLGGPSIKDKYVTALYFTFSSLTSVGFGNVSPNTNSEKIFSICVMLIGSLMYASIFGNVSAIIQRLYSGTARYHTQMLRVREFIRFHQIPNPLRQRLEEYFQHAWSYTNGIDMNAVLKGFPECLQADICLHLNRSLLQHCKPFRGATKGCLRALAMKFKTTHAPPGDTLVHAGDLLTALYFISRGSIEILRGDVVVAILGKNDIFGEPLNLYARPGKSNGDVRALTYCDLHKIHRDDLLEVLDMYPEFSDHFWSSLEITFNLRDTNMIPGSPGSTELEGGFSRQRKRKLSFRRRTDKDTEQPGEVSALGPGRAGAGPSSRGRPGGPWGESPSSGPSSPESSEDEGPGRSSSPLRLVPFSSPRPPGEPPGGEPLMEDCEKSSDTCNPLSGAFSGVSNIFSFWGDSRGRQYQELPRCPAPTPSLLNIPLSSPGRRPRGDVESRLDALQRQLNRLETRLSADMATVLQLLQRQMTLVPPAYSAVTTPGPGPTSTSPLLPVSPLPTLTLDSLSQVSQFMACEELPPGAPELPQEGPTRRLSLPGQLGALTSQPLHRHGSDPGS

| SMILES | hERG current change (%, negative = inhibition) at 10uM [%] |
| --- | --- |
| COc1cc(/C=N/NC(=O)CNC(=O)c2ccc3c(c2)OCCO3)ccc1O | 1.98 |
| COc1ccccc1CC(=O)N1CCC(n2nccc2NC(=O)C2CCOC2)CC1 (stereo not drawn) | 4.83 |
| CCc1noc(C)c1C(=O)Nc1cccc(S(=O)(=O)N(C)c2ccccc2)c1 | -22.1 |
| O=[N+]([O-])c1ccc(Sc2cccc3cccnc23)c([N+](=O)[O-])c1 | 16.6 |
| O=C(COc1ccccc1)N1CCN(C/C=C/c2ccccc2)CC1 | -58.1 |
| O=C(OCC(=O)N1CCN(C(=O)c2ccco2)CC1)c1ccccc1NCCO | 12.6 |
| COc1ccc(S(=O)(=O)N2CCN(c3cc(-c4ccccc4)nc4ncnn34)CC2)cc1 | -53.3 |
| Cc1ccc(NC(=O)Cn2c(CCC(=O)O)ccc2-c2cccs2)cc1Cl | -75.3 |
| COCCN(C(=O)Cc1cccs1)C(C(=O)NC1CCCC1)c1cc(OC)c(OC)c(OC)c1 (stereo not drawn) | 8.79 |
| COc1ccc(CNC(=S)Nc2ccccc2)cc1 | 7.34 |
| CC(=O)N1CCC2(CC1)C(C#N)=C(N)Oc1n[nH]c(C)c12 | 15.5 |
| Cc1cc(C)c(C(=O)N(CCN(C)C)CC2CCCN(Cc3ccccc3F)C2)o1 (stereo not drawn) | 7.61 |
| O=C1NCCCc2nc(Oc3ccccc3)sc21 | 0.239 |
| Cc1ccc(-c2nc3ccccc3c(=O)n2CCCn2ccnc2)cc1 | -57.7 |
| Cc1ccccc1OCC(=O)OCC(=O)Nc1ccc(N2CCOCC2)cc1 | 9.51 |
| Cc1nc(N2CCN(C(=O)c3cccs3)CC2)c2c3c(sc2n1)CCCC3 | -63.8 |
| CCCC(=O)NNC(=O)Nc1ccccc1 | 19.8 |
| O=C(NNC(=S)NCc1ccccc1)c1ccc2c(c1)OCO2 | 8.77 |
| COc1ccc([N+](=O)[O-])cc1N(CC(O)CN1CCCC1)S(=O)(=O)c1ccc(C)cc1 (stereo not drawn) | -2.85 |
| O=c1cc(CN2CCN(C/C=C/c3ccccc3)CC2)c2cc(O)c(-c3ccccc3)cc2o1 | 11.6 |
| O=C(CCCCn1c(=O)c2ccccc2n(CC(=O)NC2CCCC2)c1=O)NCc1ccco1 | -15.6 |

From article PMC4336329 (PLoS ONE, 2015)
